Screening results (PubChem)
Shown are actives, neighbours in structure and some others; about 3.4% of the full set was active somewhere.
GAA850 FXN act: increases GAA850 frataxin promoter reporter activity; AID 540364; HEK293 lucGAA850 FXN promoter luciferase reporter, 24 h; percent of 10 µM SAHA response; 0.56% of 360,000 active; activation, % at 6 µM;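 active = activation above the average of all compounds screened plus 3 SD, cutoff fixed separately per campaign, cut at about 7.5% in these data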;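 also: 0% = DMSO wells and 100% = 10 µM SAHA wells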
SMARCA2 act: increases SMARCA2 function in MMTV reporter cells | MG213 cells, MMTV-luciferase reporter, dexamethasone, overnight | 1% of 370,000 active | activation, % at 9.1 µM; in the data active = activation above about 7.8%;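 also: 0% = vehicle wells and 100% = reference activator wells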
HSP90 refold inh: blocks HSP90-mediated luciferase refolding in reticulocyte lysate | Rabbit reticulocyte lysate, luciferase refolding luminescence, 3 h | inhibition, % at 5.6 µM | 0.91% of 290,000 active | AID 1789;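 active = inhibition above the screen-wide mean plus 3 SD, computed separately per campaign, cut at about 16% in these data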;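 also: 0% = DMSO wells and 100% = 60 µM geldanamycin wells; inhibitors lower the luminescence because luciferase stays unfolded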
PG9 Ab binder: PG9 antibody binding by small molecule; TR-FRET gp120-PG9 antibody binding; inhibition, % at 6.7 µM; 0.43% of 360,000 active; AID 624416; in the data active = inhibition above about 8.5%
HSF1 inhib: HSF1 inhibition. activity change, negative = inhibition, % at 7.5 µM (by protocol). AID 2098. 0.77% of 300,000 active. NIH3T3-HGL HSE-luciferase, MG132-induced, luminescence 8 h; active compounds read low;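 active = more than half of replicate wells show activity change below -50%, luminescence cut by over half; inconclusive = some wells, but at most half, below -50%; inactive = no replicate well below -50%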;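 also: luciferase reports HSF-1 transcriptional activity via heat shock element; 0% = median of DMSO wells and -100% = zero luminescence signal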
AI-2 QS modul: modulators of Vibrio harveyi AI-2 quorum sensing system | Vibrio harveyi JMH597 AI-2 luminescence/OD600 ratio, 9 h; active compounds read low; strain lacks LuxN and CqsS sensors; 0 = neutral-control median | activity change, % at 7.5 µM | 0.4% of 300,000 active; in the data active = activity change below about -75%, passing the limit was not always enough; inconclusive = no clear call, values can overlap the other calls;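 also: luminescence divided by OD600 gain over 9 h not by final OD600 alone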
HSP90 inh confirm: confirmation of HSP90 inhibitors; rabbit reticulocyte lysate, luciferase refolding luminescence, 3 h; 64% of 2,300 active; AID 1846; shares compounds with HSP90 refold inh; inhibition, % at 5.9 µM; in the data active = inhibition above about 18%;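 also: 0% = vehicle wells and 100% = reference inhibitor wells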
luciferase ctr: counter-screen for HSP90 inhibitors: inhibitors of firefly luciferase | shares compounds with HSP90 refold inh | purified native firefly luciferase, luminescence | inhibition, % at 5.9 µM | 48% of 2,300 active | AID 1847;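 active = inhibition above the mean inhibition of all tested sample wells plus 3 SD, cut at about 10% in these data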;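 also: 0% = DMSO with luciferase and 100% = wells lacking luciferase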
Target sequence (P08659 whole entry, looked up): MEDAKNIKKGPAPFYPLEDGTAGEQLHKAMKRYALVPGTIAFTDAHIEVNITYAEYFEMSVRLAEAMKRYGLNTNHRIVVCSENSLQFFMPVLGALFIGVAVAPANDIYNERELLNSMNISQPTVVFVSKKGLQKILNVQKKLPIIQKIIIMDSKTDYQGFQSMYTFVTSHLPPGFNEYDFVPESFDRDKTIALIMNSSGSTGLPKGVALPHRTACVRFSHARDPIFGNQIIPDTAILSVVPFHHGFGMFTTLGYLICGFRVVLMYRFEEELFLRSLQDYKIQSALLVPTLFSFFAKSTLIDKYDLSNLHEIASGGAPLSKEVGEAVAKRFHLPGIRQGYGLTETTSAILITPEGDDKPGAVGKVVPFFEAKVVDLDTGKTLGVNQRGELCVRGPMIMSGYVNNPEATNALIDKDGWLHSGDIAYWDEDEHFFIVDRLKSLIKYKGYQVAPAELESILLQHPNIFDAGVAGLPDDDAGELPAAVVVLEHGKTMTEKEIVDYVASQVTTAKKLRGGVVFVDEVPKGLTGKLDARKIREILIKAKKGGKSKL
The depositor's hits bear a star; ? = inconclusive; . = not tested or not shown.

SMILES	GAA850 FXN act	SMARCA2 act	HSP90 refold inh	PG9 Ab binder	HSF1 inhib	AI-2 QS modul	HSP90 inh confirm	luciferase ctr
COC(=O)C1=C(C)N(C)C(=NCc2cccc(C(F)(F)F)c2)NC1c1ccccc1 (stereo unspecified)	.	-1	.	2	.	.	.	.
COCCNC(=O)C1CCCN(S(=O)(=O)c2c(C)noc2/C=C/c2cccs2)C1 (stereo unspecified)	1	-2	1	1	11	12	.	.
COC(=O)C1=C(C)N(C)C(=NCc2ccc(C(F)(F)F)cc2)NC1c1cccc(Cl)c1 (stereo unspecified)	.	-3	.	0	.	.	.	.
O=C(Nc1ccc2[nH]c(=O)[nH]c2c1)c1ccc([N+](=O)[O-])o1	-1	6	.	-2	.	.	.	.
Cc1ccn2cc(-c3ccc(Br)cc3)nc2c1	2	2	40*	-1	-5	11	60*	62*
COc1ccc(-c2cc(=O)[nH][nH]2)cc1OC	-3	0	34*	-1	18	28	1	-1
Cc1ccc2c(c1)C(=O)C(=O)N2CCOc1ccccc1	2	2	21*	0	1	3	3	-26
Cc1ccc2oc(=O)c(/C=C(\O)c3ccco3)nc2c1	1	-4	37*	-2	4	1	37*	-23
CCOc1cc(/C=C2/C(=O)N(c3ccccc3)N=C2C)ccc1OC(=O)c1ccco1	-3	-4	27*	-1	9	13	-8	4
CCCC(=O)NC(c1ccc(Cl)cc1Cl)c1ccc2cccnc2c1O (stereo unspecified)	-7	-1	13	1	-41	28	.	.
COc1cccc(NC(=O)c2cc3ccccc3oc2=O)c1	0	4	28*	-2	23	17	64*	72*
CCOc1ccc(/C=N/NC(=O)c2ccccc2NC(=O)c2ccc(OC)cc2)cc1	4	2	19*	-2	0	5	10	-25
Oc1ccccc1/C=N/Nc1nccnc1Cl	-10	1	8	0	12	-43	.	.
CC(C)(C)/C(O)=C/c1nc2cc(Cl)ccc2oc1=O	3	0	80*	-3	-2	15	81*	-14
O=S(=O)(c1ccc(NC(=S)Nc2ccc3c(c2)OCO3)cc1)N1CCOCC1	1	3	2	-3	3	28	.	.
O=c1oc2cc(OCc3c(F)cccc3Cl)ccc2cc1-c1ccccn1	3	-4	-1	2	15	3	.	.
COc1ccc2cc3cc(C(=O)N4CCCCCC4)oc3nc2c1	1	.	17*	.	-5	6	40*	22*
c1ccc(OCCSc2nnc3sc4ccccc4n23)cc1	-6	-1	45*	0	11	11	76*	74*
Cc1cc2c(c(=O)o1)[C@@]1(C(=O)N(C)c3ccccc31)C1=C(CCC1=O)O2	.	-6	.	0	.	.	.	.
Fc1ccccc1Cn1ccc2ccc(-c3ccc4ccn(Cc5ccccc5F)c4c3)cc21	.	2	.	.	.	.	.	.
CC1(C)CN=C(N(Cc2ccccc2)C(=O)Nc2ccccc2)S1	1	2	19*	0	-6	27	29*	19*
O=C(NC1CCCCN(Cc2cccc(Cl)c2)C1=O)c1ccc(F)c(F)c1 (stereo unspecified)	.	-2	.	.	.	.	.	.
COc1ccc(-c2cc(C(=O)N3CCCC3)no2)cc1	-3	2	39*	-2	-1	-15	57*	42*
CCOC(=O)[C@]12CCCCC/C=C\1N(Cc1ccc(OC)cc1)C(=O)[C@H]2CC(=O)NCC1CCCCC1	.	-3	.	.	.	.	.	.
CC(=O)c1sc(NC(=O)c2ccc(Cl)cc2)nc1C	5	0	42*	2	0	-3	25*	-16
SMILES	GAA850 FXN act	SMARCA2 act	HSP90 refold inh	PG9 Ab binder	HSF1 inhib	AI-2 QS modul	HSP90 inh confirm	luciferase ctr
Cc1cc(C)c(C)c(C(=O)CSc2nnc(-c3ccc4[nH]c(C)c(C)c4c3)o2)c1C	-2	0	1	0	-13	24	.	.
C[C@@H]1COc2cccc(N3CCCC3)c2S(=O)(=O)N1	.	-2	.	0	.	.	.	.
C/C(=N\Nc1ccc(C(=O)O)cc1)c1ccc(Br)cc1	2	3	46*	-2	-19	-55	78*	67*
COc1cc(SC)ccc1C(=O)Nc1ccc(OCC(=O)N2CCOCC2)cc1	5	6	15	-1	13	23	.	.
C=CCn1c(C)cc(C(=O)Cn2nc(C(=O)O)c3ccccc3c2=O)c1C	4	7.9*	51*	1	-4	22	71*	20*
O=C1NN(c2ccccc2)C(=O)C1=Cc1ccccc1O	-1	5	.	-3	.	.	.	.
Cc1nc(-c2ccc3c(c2)OCCCO3)cs1	2	5	3	-2	30	27	.	.
Cc1cccc(NC(=O)CSc2nnc(Cn3nnc(-c4ccccc4)n3)n2-c2ccccc2)c1	-3	-4	21*	1	13	32	5	-10
COc1ccc2oc(C(=O)N3CCc4ccccc43)c(C)c2c1	-2	0	23*	1	?	40	59*	46*
COC(=O)c1ccc(-c2ccc(/C=N/NC(=O)CC3(C)OCCCO3)o2)cc1	4	7.8*	17*	-3	-9	28	26*	0
Cc1cc(Br)cn2c(Cc3ccccc3)c(-c3ccccc3)nc12	.	-1	.	4	.	.	.	.
CCCCCN1CCCCC(NC(=O)c2ccccc2OC)C1=O (stereo unspecified)	.	1	.	.	.	.	.	.
CCOc1cccc(C=NNC(=O)C(=O)Nc2cccc(C(F)(F)F)c2)c1O	.	-6	.	-1	.	.	.	.
CC(C)(C)c1ccc(C(=O)Nc2cccc3c(=O)[nH][nH]c(=O)c23)cc1	-10	-4	47*	1	-61*	?	62*	21*
CCOC(=O)c1c2c3c(cccc3n(C)c1=O)C(=O)c1ccccc1-2	3	-3	44*	0	7	22	2	-4
COc1cc(C(=O)O)ccc1OCc1c(C)noc1C	-1	-3	2	-1	-7	9	.	.
Nc1cccc2c1C(=O)N(C(=O)/C=C/c1ccc(F)cc1)C2=O	3	1	28*	0	44	27	12	-13
C[C@H](O)[C@@H]1C(=O)N2CCc3c([nH]c4c(-c5ccccc5)cccc34)[C@@H]2C[C@@H]1N(C)C(=O)/C=C/c1ccccc1	.	-2	.	-1	.	.	.	.
O=C(Nc1c(-c2ccccc2)nc2ncccn12)c1ccccc1	.	0	.	.	.	.	.	.
Cc1ccccc1CN1CCCCC(NC(=O)C2CCCC2)C1=O (stereo unspecified)	.	-1	.	.	.	.	.	.
Cc1ccc(Nc2nc(-c3sc(NC(=O)c4cccc(Cl)c4)nc3C)cs2)cc1	.	.	70*	.	-8	31	46*	-14
